# Assay results reported in the supplement of paper PMC10849652.
# The full data set covers some 8,800 targets. This sample favours those with a hit. About 0.5% of all pairs of compound and target were hits. Values without a mark were called inactive.
# How the values were obtained:
# Experiment in all cases: log2 fold change, soluble protein after heating vs DMSO (PISA); higher = thermal stabilisation; K562 lysate, 10 uM; active = over 0.2 and 3.5 SD of the protein, either way, in both replicates (recomputed)
# ibrutinib = compound: C=CC(=O)N1CCC[C@@H](n2nc(-c3ccc(Oc4ccccc4)cc3)c3c(N)ncnc32)C1 [ibrutinib]
# Outline: (§1)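 Quantification was by TMTpro 16plex LC-MS/MS with equalised channel sums, applied to the supernatant after 21,000xg for 90 min. Samples were crude K562 extract at 1 mg/mL protein in PBS pH 7.4 with 1 mM MgCl2, treated with 10 μM compound for 30 min, heated for 3 min across 48°C-58°C, pooled and brought to 0.5% NP-40 at 4°C. Values are log-two fold changes in thermal stability relative to solvent controls, from duplicates.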
# [1] = compound: CC(=O)c1cnc2ccc(-c3cc(Cl)c(O)c(Cl)c3)nc2c1N[C@H]1CC[C@H](CN(C)C)CC1
# Outline: as §1
# ralimetinib = compound: CC(C)(C)Cn1c(N)nc2ccc(-c3[nH]c(C(C)(C)C)nc3-c3ccc(F)cc3)nc21 [ralimetinib]
# Outline: as §1
# [2] = compound: CC(C)(O)CC(=O)NCCn1ccc2ncnc(Nc3ccc(Oc4cccc(C(F)(F)F)c4)c(Cl)c3)c21
# Outline: as §1
# [3] = compound: CC(C)C1=C2N=C(C=C(N2N=C1)NCC3=CC=CC=C3)NCCCCCCN
# Outline: as §1
# [4] = compound: CC1=C(C(CC(=O)N1)C2=CC=C(C=C2)C(F)(F)F)C(=O)NC3=C(C=C4C(=C3)C=NN4)F
# Outline: as §1
# [5] = compound: CC1=C(C2=C(C=C1)C(=O)C3=CC=CC=C3N2CCCN)C
# Outline: as §1
# [6] = compound: CC1=C(C=C(C=C1)NC(=O)C2=CC(=CC=C2)C(C)(C)C#N)NC3=CC4=C(C=C3)N=CN(C4=O)C
# Outline: as §1
# [7] = compound: CC1=C(C=C(C=C1)NC(=O)C2=CC(=CC=C2)N(C)C)NC(=O)C3=CC=C(C=C3)O
# Outline: as §1
# [8] = compound: CC1=CC=C(C=C1)SC2=C3C=C(SC3=CN=C2)C(=O)N
# Outline: as §1
# vemurafenib = compound: CCCS(=O)(=O)Nc1ccc(F)c(C(=O)c2c[nH]c3ncc(-c4ccc(Cl)cc4)cc23)c1F [vemurafenib]
# Outline: as §1
# [9] = compound: CCCS(=O)(=O)Nc1ccc(F)c(C(=O)c2c[nH]c3ncc(Cl)cc23)c1F
# Outline: as §1
# barasertib = compound: CCN(CCCOc1ccc2c(Nc3cc(CC(=O)Nc4cccc(F)c4)[nH]n3)ncnc2c1)CCOP(=O)(O)O [barasertib]
# Outline: as §1
# [10] = compound: CC[C@@H]1C(=O)N(C)c2cnc(Nc3ccc(C(=O)NC4CCN(C)CC4)cc3OC)nc2N1C1CCCC1
# Outline: as §1
# volasertib = compound: CC[C@@H]1C(=O)N(C)c2cnc(Nc3ccc(C(=O)N[C@H]4CC[C@H](N5CCN(CC6CC6)CC5)CC4)cc3OC)nc2N1C(C)C [volasertib]
# Outline: as §1
# [11] = compound: CCn1c(C(=O)N(C2CC2)C2CC2)cc2c3c(ncn3C)c(Nc3cc(C)n(C)n3)nc21
# Outline: as §1
# [12] = compound: CCn1cc(-c2ccnc3[nH]c(-c4cccc(CN(C)C)c4)cc23)c(-c2ccc(NC(=O)N(C)C)cc2)n1
# Outline: as §1
# [13] = compound: CN1CCC(CNc2ccc3ncc(-c4cccc(OC(F)(F)F)c4)n3n2)CC1
# Outline: as §1
# saracatinib = compound: CN1CCN(CCOc2cc(OC3CCOCC3)c3c(Nc4c(Cl)ccc5c4OCO5)ncnc3c2)CC1 [saracatinib]
# Outline: as §1
# sotrastaurin = compound: CN1CCN(c2nc(C3=C(c4c[nH]c5ccccc45)C(=O)NC3=O)c3ccccc3n2)CC1 [sotrastaurin]
# Outline: as §1
# Chain of UniProt Q96EX1 (Q96EX1 whole entry, looked up): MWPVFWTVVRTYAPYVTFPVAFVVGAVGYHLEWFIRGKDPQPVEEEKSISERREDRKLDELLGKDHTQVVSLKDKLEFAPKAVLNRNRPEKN
# Chain of UniProt Q9UHW9 (Q9UHW9 whole entry, looked up): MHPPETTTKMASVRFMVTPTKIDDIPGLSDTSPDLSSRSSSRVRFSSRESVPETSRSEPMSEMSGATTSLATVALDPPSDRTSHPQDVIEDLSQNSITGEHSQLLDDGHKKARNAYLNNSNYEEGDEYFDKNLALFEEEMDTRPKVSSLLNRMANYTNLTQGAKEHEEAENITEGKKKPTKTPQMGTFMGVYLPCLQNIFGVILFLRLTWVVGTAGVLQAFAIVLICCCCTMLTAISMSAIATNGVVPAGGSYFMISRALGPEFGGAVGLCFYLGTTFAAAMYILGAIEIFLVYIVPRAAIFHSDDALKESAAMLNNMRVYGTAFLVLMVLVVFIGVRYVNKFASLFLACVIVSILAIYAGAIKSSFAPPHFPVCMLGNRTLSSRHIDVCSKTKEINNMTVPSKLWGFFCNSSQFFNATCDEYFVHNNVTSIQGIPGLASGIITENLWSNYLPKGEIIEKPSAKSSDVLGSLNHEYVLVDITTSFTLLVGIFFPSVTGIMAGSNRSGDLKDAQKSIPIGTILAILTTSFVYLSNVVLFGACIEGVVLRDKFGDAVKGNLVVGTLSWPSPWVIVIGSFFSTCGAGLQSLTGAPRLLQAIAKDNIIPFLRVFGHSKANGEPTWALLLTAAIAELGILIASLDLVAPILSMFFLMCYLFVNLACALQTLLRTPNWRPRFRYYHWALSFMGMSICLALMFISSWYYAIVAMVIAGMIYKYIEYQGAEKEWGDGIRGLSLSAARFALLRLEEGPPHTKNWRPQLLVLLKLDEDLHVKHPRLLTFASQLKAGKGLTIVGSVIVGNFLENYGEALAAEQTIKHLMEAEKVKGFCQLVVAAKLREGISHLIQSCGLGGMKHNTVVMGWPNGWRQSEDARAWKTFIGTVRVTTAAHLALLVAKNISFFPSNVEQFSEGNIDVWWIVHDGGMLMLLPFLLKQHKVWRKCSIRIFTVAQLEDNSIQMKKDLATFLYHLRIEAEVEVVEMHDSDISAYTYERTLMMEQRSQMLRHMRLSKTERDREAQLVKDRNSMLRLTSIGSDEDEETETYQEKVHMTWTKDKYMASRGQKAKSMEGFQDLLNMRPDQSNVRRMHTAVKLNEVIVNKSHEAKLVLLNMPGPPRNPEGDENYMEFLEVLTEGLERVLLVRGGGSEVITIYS
# Chain of UniProt Q9HBR0 (Q9HBR0 whole entry, looked up): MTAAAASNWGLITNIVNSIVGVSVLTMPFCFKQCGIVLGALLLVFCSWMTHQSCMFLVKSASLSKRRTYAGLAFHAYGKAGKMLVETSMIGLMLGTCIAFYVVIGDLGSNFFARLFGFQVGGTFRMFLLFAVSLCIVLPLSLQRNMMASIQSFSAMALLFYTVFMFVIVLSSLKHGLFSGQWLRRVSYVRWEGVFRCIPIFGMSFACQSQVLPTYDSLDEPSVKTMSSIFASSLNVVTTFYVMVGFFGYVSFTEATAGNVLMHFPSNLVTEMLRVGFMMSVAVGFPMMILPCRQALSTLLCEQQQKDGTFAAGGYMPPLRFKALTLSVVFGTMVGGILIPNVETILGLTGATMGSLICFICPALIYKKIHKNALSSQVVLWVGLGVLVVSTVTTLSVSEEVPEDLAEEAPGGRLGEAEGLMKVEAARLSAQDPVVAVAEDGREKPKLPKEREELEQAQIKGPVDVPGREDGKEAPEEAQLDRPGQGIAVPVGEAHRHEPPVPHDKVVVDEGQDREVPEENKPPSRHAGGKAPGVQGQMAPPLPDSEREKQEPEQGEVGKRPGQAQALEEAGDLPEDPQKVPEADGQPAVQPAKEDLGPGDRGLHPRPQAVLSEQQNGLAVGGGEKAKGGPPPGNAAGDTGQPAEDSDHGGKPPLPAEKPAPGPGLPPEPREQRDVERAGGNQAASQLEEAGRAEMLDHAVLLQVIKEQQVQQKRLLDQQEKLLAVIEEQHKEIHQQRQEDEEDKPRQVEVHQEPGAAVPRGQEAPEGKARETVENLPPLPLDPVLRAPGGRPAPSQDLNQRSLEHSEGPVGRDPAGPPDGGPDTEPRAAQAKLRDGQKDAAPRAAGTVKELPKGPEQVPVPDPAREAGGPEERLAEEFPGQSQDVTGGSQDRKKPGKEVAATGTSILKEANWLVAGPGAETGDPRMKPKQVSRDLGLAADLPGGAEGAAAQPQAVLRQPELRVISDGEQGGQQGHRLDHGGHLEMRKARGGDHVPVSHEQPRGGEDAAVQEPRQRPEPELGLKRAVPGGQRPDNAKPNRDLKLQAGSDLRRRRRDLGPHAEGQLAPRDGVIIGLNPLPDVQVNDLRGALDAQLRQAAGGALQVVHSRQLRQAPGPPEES
# Chain of UniProt Q86US8 (Q86US8 whole entry, looked up): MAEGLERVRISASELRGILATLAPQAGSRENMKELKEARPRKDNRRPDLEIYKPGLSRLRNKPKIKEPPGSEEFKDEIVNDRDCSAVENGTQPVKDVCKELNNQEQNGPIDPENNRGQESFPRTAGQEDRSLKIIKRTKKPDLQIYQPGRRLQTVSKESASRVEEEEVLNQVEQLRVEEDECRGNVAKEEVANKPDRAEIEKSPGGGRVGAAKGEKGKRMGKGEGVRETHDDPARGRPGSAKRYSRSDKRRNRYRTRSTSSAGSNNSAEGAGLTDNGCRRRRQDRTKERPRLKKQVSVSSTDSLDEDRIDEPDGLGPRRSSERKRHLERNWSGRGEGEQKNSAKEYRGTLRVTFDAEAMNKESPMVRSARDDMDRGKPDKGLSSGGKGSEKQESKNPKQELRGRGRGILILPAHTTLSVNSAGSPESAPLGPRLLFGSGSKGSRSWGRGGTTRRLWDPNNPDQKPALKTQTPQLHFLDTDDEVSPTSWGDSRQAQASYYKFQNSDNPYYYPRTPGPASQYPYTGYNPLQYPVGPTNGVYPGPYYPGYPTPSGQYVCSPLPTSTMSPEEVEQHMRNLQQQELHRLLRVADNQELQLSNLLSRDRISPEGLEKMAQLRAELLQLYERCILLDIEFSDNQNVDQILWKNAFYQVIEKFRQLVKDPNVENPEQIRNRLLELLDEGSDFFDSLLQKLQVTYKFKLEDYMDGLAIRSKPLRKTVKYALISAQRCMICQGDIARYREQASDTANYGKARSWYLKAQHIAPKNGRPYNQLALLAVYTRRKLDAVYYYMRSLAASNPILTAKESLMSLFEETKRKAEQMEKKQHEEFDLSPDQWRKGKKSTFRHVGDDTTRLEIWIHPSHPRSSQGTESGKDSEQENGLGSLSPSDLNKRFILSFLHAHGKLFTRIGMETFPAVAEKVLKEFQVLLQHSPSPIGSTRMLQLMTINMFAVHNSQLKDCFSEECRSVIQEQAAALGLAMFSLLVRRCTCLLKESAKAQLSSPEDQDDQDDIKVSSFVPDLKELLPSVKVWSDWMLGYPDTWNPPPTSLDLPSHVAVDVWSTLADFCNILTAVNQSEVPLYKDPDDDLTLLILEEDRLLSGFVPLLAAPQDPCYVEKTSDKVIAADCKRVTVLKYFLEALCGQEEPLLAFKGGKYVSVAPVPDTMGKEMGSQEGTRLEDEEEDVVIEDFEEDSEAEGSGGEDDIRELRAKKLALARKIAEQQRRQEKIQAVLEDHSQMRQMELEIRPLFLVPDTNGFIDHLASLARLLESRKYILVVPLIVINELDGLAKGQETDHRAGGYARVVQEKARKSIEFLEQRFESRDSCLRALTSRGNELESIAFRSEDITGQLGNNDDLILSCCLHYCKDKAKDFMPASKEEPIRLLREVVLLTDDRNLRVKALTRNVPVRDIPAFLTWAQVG
# Chain of UniProt P19623 (P19623 whole entry, looked up): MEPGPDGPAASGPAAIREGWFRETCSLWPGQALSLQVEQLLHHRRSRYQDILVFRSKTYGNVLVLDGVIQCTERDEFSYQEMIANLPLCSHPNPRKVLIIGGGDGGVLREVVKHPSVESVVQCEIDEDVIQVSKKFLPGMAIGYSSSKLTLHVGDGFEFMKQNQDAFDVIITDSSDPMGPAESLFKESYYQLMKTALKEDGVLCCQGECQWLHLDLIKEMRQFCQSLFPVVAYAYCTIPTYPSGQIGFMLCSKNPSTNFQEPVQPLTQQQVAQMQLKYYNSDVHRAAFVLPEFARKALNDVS
# Chain of UniProt O75528 (O75528 whole entry, looked up): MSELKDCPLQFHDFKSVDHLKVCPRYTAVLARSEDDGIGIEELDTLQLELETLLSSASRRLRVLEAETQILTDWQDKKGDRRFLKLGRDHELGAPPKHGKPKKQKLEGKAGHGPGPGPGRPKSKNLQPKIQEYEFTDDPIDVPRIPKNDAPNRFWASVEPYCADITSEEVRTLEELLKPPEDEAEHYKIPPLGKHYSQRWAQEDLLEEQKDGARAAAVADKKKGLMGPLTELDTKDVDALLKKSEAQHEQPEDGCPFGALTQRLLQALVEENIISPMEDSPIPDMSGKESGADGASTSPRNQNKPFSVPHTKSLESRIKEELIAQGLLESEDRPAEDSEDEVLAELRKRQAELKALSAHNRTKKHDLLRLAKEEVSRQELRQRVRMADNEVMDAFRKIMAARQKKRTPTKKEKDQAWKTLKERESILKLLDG
# Chain of UniProt Q96DW6 (Q96DW6 whole entry, looked up): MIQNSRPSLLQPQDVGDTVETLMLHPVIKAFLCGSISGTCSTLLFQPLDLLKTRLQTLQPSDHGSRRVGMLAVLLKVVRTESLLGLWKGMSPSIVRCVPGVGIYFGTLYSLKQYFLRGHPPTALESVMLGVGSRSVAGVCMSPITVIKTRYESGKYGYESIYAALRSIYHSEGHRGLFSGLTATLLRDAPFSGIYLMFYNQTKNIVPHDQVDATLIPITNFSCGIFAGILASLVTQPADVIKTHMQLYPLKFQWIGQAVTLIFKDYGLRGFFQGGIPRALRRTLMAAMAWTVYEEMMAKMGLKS
# Chain of UniProt Q9HBM1 (Q9HBM1 whole entry, looked up): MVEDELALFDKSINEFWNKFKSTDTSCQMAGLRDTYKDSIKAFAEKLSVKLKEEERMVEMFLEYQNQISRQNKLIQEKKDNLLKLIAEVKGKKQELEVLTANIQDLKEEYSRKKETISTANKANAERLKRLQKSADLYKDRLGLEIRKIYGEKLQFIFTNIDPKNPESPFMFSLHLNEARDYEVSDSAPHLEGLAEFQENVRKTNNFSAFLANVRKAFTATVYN
Target,log2 fold change (ibrutinib),log2 fold change [1],log2 fold change (ralimetinib),log2 fold change [2],log2 fold change [3],log2 fold change [4],log2 fold change [5],log2 fold change [6],log2 fold change [7],log2 fold change [8],log2 fold change (vemurafenib),log2 fold change [9],log2 fold change (barasertib),log2 fold change [10],log2 fold change (volasertib),log2 fold change [11],log2 fold change [12],log2 fold change [13],log2 fold change (saracatinib),log2 fold change (sotrastaurin)
STIM1 (UniProt Q13586),0.033,0.043,0.023,-0.021,0.027,0.003,0.023,0.001,0.008,0.027,0.003,0.012,0.036,-0.076,0.006,0.048,0.259,-0.205,0.003,-0.01
STK26 (UniProt Q9P289),-0.043,0.113,-0.018,0.004,-0.015,-0.021,0.006,-0.028,0.035,-0.025,0.021,-0.008,-0.009,-0.032,-0.064,0.037,-0.045,-0.048,-0.02,0.006
SPC25 (UniProt Q9HBM1),0,-0.058,-0.038,0.015,-0.002,-0.032,-0.017,0.016,0.002,0.006,0.011,-0.008,0.036,0.006,-0.019,0.012,-0.083,-0.004,0.013,-0.013
SMIM12 (UniProt Q96EX1),0.04,0.013,0.021,-0.049,-0.024,-0.008,-0.002,0.038,-0.064,-0.011,0.023,0.024,0.106,0.129,-0.004,0.08,0.355 (active),-0.269,0.041,0.025
SMG6 (UniProt Q86US8),0.071,-0.061,0.034,-0.016,0.012,0.074,0.006,0.004,0.047,0.059,0.12,-0.006,0.014,-0.139,-0.031,0.038,-0.16,0.141,0.036,0.098
SRM (UniProt P19623),0.018,0.007,0.025,-0.047,-0.011,-0.003,-0.006,0.003,0,-0.011,-0.004,-0.003,-0.008,-0.02,-0.034,-0.001,0.015,0,0.02,0.011
SRSF7 (UniProt Q16629),-0.114,-0.071,0.074,-0.004,0,-0.005,-0.023,-0.037,0.02,-0.079,0.012,0.03,-0.057,-0.007,0.012,0.017,-0.034,0.193,-0.008,0.028
TADA3 (UniProt O75528),0.032,0,-0.013,-0.022,0.018,-0.003,-0.005,0.054,0.024,-0.011,-0.007,0.004,0.002,0.008,-0.006,-0.022,-0.122,0.006,-0.017,-0.012
"SNX6, A0A0A0MRI2",-0.034,0,-0.005,-0.03,-0.011,-0.032,-0.001,0.018,0.039,-0.004,0.005,0.025,0.006,-0.111,-0.05,0.026,0.21,-0.126,-0.002,-0.013
SLC25A38 (UniProt Q96DW6),0.061,-0.108,-0.074,-0.003,-0.114,-0.153,-0.437,0.002,0.115,0.04,0.037,0.013,-0.005,0.209,0.012,0.015,-0.055,0.067,-0.127,0.07
SQLE (UniProt Q14534),0.028,0.051,0.081,-0.047,0,-0.02,-0.006,0.039,-0.06,-0.027,0.036,-0.01,0.103,0.051,0.073,-0.063,-0.06,-0.02,0.077,0.065
SLC12A6 (UniProt Q9UHW9),0.01,-0.021,-0.037,-0.014,0.011,0.001,-0.012,0.012,0.024,-0.021,0.015,0.021,0.002,0.037,0.002,0.008,-0.06,0.012,-0.003,-0.01
SPG11 (UniProt Q96JI7),0.077,0.068,0.049,-0.024,-0.011,-0.048,-0.063,-0.061,0.098,0.007,0.084,-0.011,0.006,-0.042,-0.037,-0.05,0.06,-0.13,0.077,0.007
SOAT1 (UniProt P35610),0.043,0.017,0.151,-0.107,-0.055,-0.046,-0.022,0.1,-0.012,0.019,0.047,0.055,0.008,-0.003,-0.009,-0.061,-0.063,-0.062,0.016,0.019
SLC38A10 (UniProt Q9HBR0),0.103,-0.047,-0.025,-0.056,-0.007,-0.051,-0.018,0.032,-0.001,-0.027,0.1,-0.008,0.014,0.111,-0.015,-0.022,-0.229 (active),0.022,0.024,0.015
SMC4 (UniProt Q9NTJ3),-0.002,-0.005,-0.015,-0.012,-0.009,-0.006,0.002,-0.016,0.023,0.013,0.002,0.001,0.022,-0.059,-0.041,0.006,0.053,-0.118,0.015,0.012
